Screening results (PubChem)
An excerpt weighted towards active compounds, which were near 11% of everything screened.
NIH3T3 tox – Cytotoxic Profiling in NIH 3T3 Cell Line of Diverse Libraries Using Quantitative High-Throughput Screening; NIH 3T3 viability, CellTiter-Glo ATP luminescence, 48-72 h; hit rate 4.3% among 94,000; AID 1345082, 2018; Potency, µM (series often up to 96.7 µM), inactives show at the highest dose activity change, negative = cytotoxicity, usual class: inhibitors; note: nearly all actives have a fitted effect of over 55% in size
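NIH 3T3 cells at 400 cells/well received 23 nL of compound by pintool and were incubated 48 or 72 h at 37 °C. Viability was read as ATP-coupled CellTiter-Glo luminescence.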
Luciferase inh – Firefly luciferase inhibition profiling of diverse chemical library using quantitative high-throughput screening; Luciferin 4-monooxygenase (Photinus pyralis), P08659; purified P. pyralis luciferase, luminescence, biochemical; Potency, µM (top dose mostly 115 µM), usual class: inhibitors; hit rate 2.5% among 76,000; AID 1347043, 2019; note: nearly all actives have a fitted effect of over 65% in size
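Luminescence read by CCD imager after adding enzyme (10nM final) to wells holding compound, titrated in qHTS. Substrates 10uM each D-luciferin and ATP; buffer 50mM Tris acetate pH 7.5, 10mM Mg acetate, Tween-20, BSA.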
HEK cytotox – Cytotoxic Profiling in HEK 293 Cell Line of Diverse Libraries Using Quantitative High-Throughput Screening | HEK 293 viability, ATP luminescence (CellTiter-Glo), 48-72 h | hit rate 6.6% among 94,000 | AID 1345083, 2018 | Potency, µM (highest dose often 115 µM), inactives show at the highest dose activity change, negative = cytotoxicity, actives largely listed as inhibitors; note: nearly all actives have a fitted effect of over 60% in size
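Luminescence from cellular ATP, measured with CellTiter-Glo, indicates HEK 293 viability. Cells plated at 250 cells/well are treated with compound for 48 or 72 hr at 37 degree Celsius before reagent addition.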
hNpr1 antagonist – Natriuretic polypeptide receptor (hNpr1) antagonism - Primary qHTS; HEK293 hNpr1 GloSensor cGMP, ANP-stimulated luminescence; AID 1347048, 2019; hit rate 1.6% among 76,000; Atrial natriuretic peptide receptor 1 (Homo sapiens), P16066; Potency, µM (series often up to 46.3 µM), for the others: at the highest dose activity change, negative = inhibition, most hits filed as inhibitors; calls by dose curve; note: nearly all actives have a fitted effect of over 60% in size
Target sequence (P16066 whole entry, looked up): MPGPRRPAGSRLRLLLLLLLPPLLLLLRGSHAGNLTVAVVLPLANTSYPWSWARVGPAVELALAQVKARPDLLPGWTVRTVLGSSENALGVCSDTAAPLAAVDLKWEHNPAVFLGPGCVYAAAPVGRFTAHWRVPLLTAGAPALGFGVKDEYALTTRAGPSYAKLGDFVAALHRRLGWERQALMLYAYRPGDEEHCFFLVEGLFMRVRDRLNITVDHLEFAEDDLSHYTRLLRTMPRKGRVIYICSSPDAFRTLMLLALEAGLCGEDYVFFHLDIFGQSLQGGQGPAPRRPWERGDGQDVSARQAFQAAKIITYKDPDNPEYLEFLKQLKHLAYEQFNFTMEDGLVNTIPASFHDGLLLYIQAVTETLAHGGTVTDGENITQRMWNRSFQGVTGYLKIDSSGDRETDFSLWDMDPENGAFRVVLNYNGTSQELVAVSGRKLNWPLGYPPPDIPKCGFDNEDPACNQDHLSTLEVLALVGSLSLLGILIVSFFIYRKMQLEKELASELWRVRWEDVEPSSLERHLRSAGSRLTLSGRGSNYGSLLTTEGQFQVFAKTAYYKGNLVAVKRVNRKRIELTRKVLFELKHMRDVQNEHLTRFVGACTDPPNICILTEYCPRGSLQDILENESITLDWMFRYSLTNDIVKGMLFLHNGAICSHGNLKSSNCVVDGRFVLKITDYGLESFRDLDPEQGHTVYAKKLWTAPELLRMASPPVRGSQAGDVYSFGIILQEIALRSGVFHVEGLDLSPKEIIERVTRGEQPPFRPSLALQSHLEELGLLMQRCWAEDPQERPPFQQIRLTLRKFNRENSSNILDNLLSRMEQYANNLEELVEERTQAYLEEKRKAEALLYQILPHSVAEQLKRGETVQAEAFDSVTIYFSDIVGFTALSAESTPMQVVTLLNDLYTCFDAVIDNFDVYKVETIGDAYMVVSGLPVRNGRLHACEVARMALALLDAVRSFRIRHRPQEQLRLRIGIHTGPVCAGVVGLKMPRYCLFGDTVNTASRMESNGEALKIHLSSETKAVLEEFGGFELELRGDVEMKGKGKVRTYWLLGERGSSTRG
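HEK293 cells stably expressing human Npr1 and cGMP GloSensor pGS-40F, loaded 2 h with 2% GloSensor reagent, given compound 30 min at room temperature. Luminescence read before and 20 min after 0.1 nM hNppA.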
Numbers without * were called inactive; i = inactive; ? = inconclusive; / = not tested or not shown; [ ] = remark or other dose. Unless noted, calls come from the whole dose curve; as a rule, active = well fitted curve in the direction sought with a large enough effect; inconclusive = small, poorly fitted or top-dose-only effect, or another doubt; inactive = no such curve, though single readings can be large; an effect the other way counts as inactive or inconclusive. % is set by controls: 0 for no effect and ±100 for the full control effect; potency is the fitted concentration of half-maximal effect.

SMILES	NIH3T3 tox	Luciferase inh	HEK cytotox	hNpr1 antagonist
CC(C)C[C@@H]1N[C@H](C(=O)N2CCOCC2)Cc2cn(Cc3ccncc3)c3cccc1c23	?	i	?	3%[70.6 µM]
COc1ccccc1N1CCN(C(=O)C[C@@H]2CCNC[C@@H]2Cc2cc(-c3ccc(F)cc3)on2)CC1	?	i	?	-1%
COc1cccc(CN2CCCCC2c2nc(CCOCC3CC3)no2)c1 (centres undefined)	-26%	/	?	/
N#Cc1cccc(C(=O)N2CCCCCCNC(=O)[C@@H]3C[C@@H](c4nc(Cc5ccccc5)no4)C[C@@H]32)c1	?	i	?	1%
CN(C)C(=O)Cc1c[nH]c2ncc(-c3cccnc3)cc12	25µM*	i	-29%[230 µM]	-1%[70.6 µM]
CC(C)(C)c1ccc(C(=O)NCc2nnc3c(-c4nc(C5CC5)no4)cccn23)cc1	?	16µM*	?	-16%
Cc1ccc(Nc2ccnc(N3CCCC(C(=O)N4CCN(Cc5ccccc5)CC4)C3)n2)cc1 (centres undefined)	40µM*	/	13µM*	/
CCOC(=O)C1(Cc2cccc(OC)c2)CCCNC1 (centres undefined)	-23%	i	?	10%
CC(C)c1noc(CC2CCN(C(=O)c3ccccc3Cl)CC2)n1	?	i	?	-28%
CCCCCNC(=O)C1CCCN1Cc1ccc(-c2cccc(OC)c2)cc1 (centres undefined)	40µM*	/	22µM*	/
COc1ccc(-c2nn(-c3ccccc3)cc2CN2C[C@@H](C)O[C@@H](C)C2)c(F)c1	-29%	i	?	5%
COc1ccc(C)cc1NC(=O)c1ccc2c(c1)C(O)CCCCCN2C (centres undefined)	?	i	?	-17%
COCCc1ccc(OCc2ccccc2-c2cc(C)n[nH]c2=O)cc1	i	i	2%	-2%
COc1cccc(-c2ccc(C(=O)NCCN[S+](=O)([O-])c3ccccc3)cc2)c1	?	/	45µM*	/
O=C(OCc1ccccc1)N1CCOCC12CCN(Cc1c[nH]c3ccccc13)CC2	35µM*	i	56µM*	-21%[70.6 µM]
Cc1cc(=O)n(CC(=O)Nc2ccc(F)cc2)c(N2CCc3ccccc3C2)n1	40µM*	i	40µM*	-23%
Cc1cccc(CC(=O)N2CCC(n3cc(-c4nc(-c5ccccc5)no4)nn3)CC2)c1	i	i	-7%	-3%
O=C1c2cc(N3CCOCC3)nc(-c3cccc(F)c3)c2CN1CC1CC1	?	i	112µM*	-23%[70.6 µM]
O=C(NCCc1ccccc1)C1(CCO)CCN(c2ncccn2)C1 (centres undefined)	-26%	/	?	/
CCOC(=O)C1CCN(C(=O)c2ccc3nnc(-c4ccoc4)n3c2)CC1	-21%	/	3%	/
Cc1ccc(NC(=O)Cn2c(-c3cccc(Cl)c3)nc(C)c(CCO)c2=O)cc1	40µM*	i	25µM*	-3%
O=C(Nc1nccs1)[C@@H]1C[C@H](c2ccc(F)cc2)N(Cc2ccccc2Cl)C1	32µM*	i	?	-3%[70.6 µM]
CC1=C[C@@H](CNC(=O)CCC(=O)O)[C@H](C(C)C)C[C@H]1Cc1nc2ccncc2[nH]1	3%[138 µM]	i	i	7%[70.6 µM]
O=C(Cc1ccc(F)cc1)NC1CCCN(c2ccnc3ccnn23)C1 (centres undefined)	-16%	/	i	/
COCCN1CCCCCC(O)c2cc(C(=O)N(CCN(C)C)Cc3ccccc3)ccc21 (centres undefined)	?	i	?	-16%
SMILES	NIH3T3 tox	Luciferase inh	HEK cytotox	hNpr1 antagonist
Cc1ccc(O)c(CN2CC[C@@H](c3ccc(F)cc3)[C@H](O)C2)c1	?	i	?	-7%
CC#CCn1cc2c3c(cccc31)[C@H](CC(C)C)N[C@H](C(=O)NCCOC)C2	?	i	?	-11%[70.6 µM]
O=C(c1ccc(F)cc1)N1CCN(C(=O)c2nc3cccnc3n(C3CC3)c2=O)CC1	-28%	/	-8%	/
O=C(CC1CCOCC1)Nc1ccc(OC(F)(F)F)cc1	-14%	?	-18%	-13%
C[S+](=O)([O-])N1CCN(Cc2ccccc2-c2cccnc2)CC1	-32%[138 µM]	/	?	/
O=C(Cc1cccc(C(F)(F)F)c1)N1CCCc2ncc(C(=O)N3CCCC[C@@H]3Cc3ccccc3)cc21	?	i	79µM*	-4%
COc1ccc(-c2ccc3c(c2)C(=O)N2C[C@@H](NS(=O)(=O)c4ccc(F)cc4)C[C@H]2C(=O)N3)c(OC)c1	?	i	28µM*	-22%
COc1ccc(Nc2cc3c(cn2)CN(CCc2ccccc2)CCN3)cc1OC	25µM*	i	50µM*	-5%[70.6 µM]
O=C(c1ccc(C(F)(F)F)cc1)N1CCC2(CC1)C(=NC1CCCCC1)NC(=O)N2c1cccnc1	?	/	i	/
Cc1ccc(C(=O)N2CCCCCCNC(=O)[C@@H]3C[C@@H](c4nc(-c5cccnc5)no4)C[C@@H]32)s1	-24%	i	1%	0%
Cn1ncc2c(C(=O)NCc3cccnc3)cc(-c3cccc(C(F)(F)F)c3)nc21	?	/	50µM*	/
COc1ccc(OC)c(CN2CCNc3cnc(Nc4ccccc4)cc3C2)c1	?	i	71µM*	-17%[70.6 µM]
CC(=O)Nc1cccc(-c2ccc3ncn(Cc4ccccn4)c(=O)c3n2)c1	-30%[138 µM]	i	?	-6%[70.6 µM]
O=C(c1ccc2c(c1)OCO2)N1CCc2nc(C3CC3)nc(-c3ccc(Cl)cc3)c2CC1	?	i	28µM*	-12%
CCc1ccc(CNC(=O)C2CCN(C(=O)c3ncn4c3COC(c3ccccc3)C4)CC2)cc1 (centres undefined)	-12%	35µM*	1%	4%
c1ccc(-c2nc(-c3ccc(OC4CNC4)cc3)no2)cc1	16µM*	4µM*	?	?
COC(=O)CNC(=O)c1nc(-c2ccc(F)cc2)c2cnccn12	-12%[138 µM]	i	-23%[172 µM]	0%[70.6 µM]
CCc1cccc2c(C(CC(=O)N3CCCC3)c3cccc(Cl)c3)c[nH]c12 (centres undefined)	-24%	i	?	-2%
CCc1ccc(NC(=O)C2CCc3nc(N4CCN(C(=O)C(C)C)CC4)sc3C2)cc1 (centres undefined)	-19%	i	?	-27%
O=C(Nc1ccncn1)[C@@H]1C[C@@H](c2ccc(F)cc2)N(CCOc2ccccc2)C1	?	i	?	?
COc1ccc(NC(=O)N2C[C@@H](F)C[C@H]2C(=O)N2CCCCC2)cc1F	1%	i	-2%	3%
C[C@@H]1C(=O)O[C@H]2[C@H]1CC[C@@]1(C)Cc3sc(Nc4ccc(C(=O)O)cc4)nc3[C@@H](C)[C@H]21	0%[138 µM]	1µM*	-7%[172 µM]	13µM*
Cc1nc(-c2ccc(F)cc2)n(CC(=O)Nc2ccc(F)c(Cl)c2)c(=O)c1CCO	?	i	35µM*	-24%
O=C(NCC(F)(F)F)c1cc(-c2cc(Cl)cc(Cl)c2)c2cccn2n1	?	/	40µM*	/
Cc1noc(C)c1[S+](=O)([O-])NCCNC(=O)c1ccc(-c2cccc(C(F)(F)F)c2)cc1	35µM*	/	?	/
